Source: PubChem BioAssay AID504652 (National Center for Advancing Translational Sciences (NCATS), 2011)
Values joined by “and” are separate entries in the source; they are usually repeats but may differ in a detail not shown here. Equal entries are not always repeated. Screen size: about 360,000 compounds; about 11,000 (3.1%) were called active. What follows is part of a selection rich in actives, with near analogues and random picks from the rest. A number with no mark means an inactive call. Rule as the data show it: active = activity change below about -30%; inactive = the rest.

Target: D(1A) dopamine receptor (Homo sapiens) (UniProt P21728)
Sequence (P21728 whole entry, looked up): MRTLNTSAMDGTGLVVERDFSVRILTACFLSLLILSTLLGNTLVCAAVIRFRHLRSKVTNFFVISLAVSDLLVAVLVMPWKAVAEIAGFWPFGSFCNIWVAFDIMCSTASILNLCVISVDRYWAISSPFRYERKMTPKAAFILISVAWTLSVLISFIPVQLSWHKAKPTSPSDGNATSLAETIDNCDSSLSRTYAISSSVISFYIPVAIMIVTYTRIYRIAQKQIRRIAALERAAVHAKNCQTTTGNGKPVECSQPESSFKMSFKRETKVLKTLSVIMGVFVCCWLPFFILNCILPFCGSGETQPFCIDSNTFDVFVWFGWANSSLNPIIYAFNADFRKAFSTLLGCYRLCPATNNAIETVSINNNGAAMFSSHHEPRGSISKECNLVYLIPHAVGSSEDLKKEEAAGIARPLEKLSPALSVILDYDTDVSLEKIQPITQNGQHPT
Assay: Antagonist of Human D 1 Dopamine Receptor: qHTS
Conditions: HEK293 TREx D1 cells, calcium flux, dopamine EC80; at 10 µM; stronger effect = lower value
In short: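 Tetracycline-induced HEK293 T-REx cells with force-coupled D1 receptor were loaded with a no-wash calcium dye. Compound was added after a 10 s baseline and read kinetically for 180 s; EC80 dopamine was then added and calcium flux followed another 180 s.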
% is scaled to controls: 0 for no effect and ±100 for the full control effect.

SMILES | activity change, negative = inhibition
CCN(Cc1ccccc1)Cc1c(O)ccc2c(=O)c(-c3ccc(Cl)cc3Cl)coc12 | -1.12%
O=[S+]([O-])(c1ccc(OC(F)(F)F)cc1)N1CCN([S+](=O)([O-])c2ccc3c(c2)OCCO3)CC1 | -7.55%
Cc1ccccc1CNC(=O)C1CCCN(S(=O)(=O)N(C)c2ccc(F)cc2)C1 (stereo not given) | -10.3%
CC(C)CNS(=O)(=O)c1ccc(CCC(=O)NCc2ccc(Cl)cc2)cc1 | 3.95%
CCOC(=O)c1ccccc1NC(=O)c1nn(-c2ccc(OC)c(Cl)c2)c(=O)c2c1c1ccccc1n2C | 5.56%
COc1ccccc1-c1cc(C(F)(F)F)nc(S(=O)(=O)CCCC(=O)Nc2ccc(F)cc2F)n1 | -9.9%
CN(C(=O)CN(CCO)CC(=O)N(C)C(C)(C)Cc1ccccc1)C(C)(C)Cc1ccccc1 | -97.3% (active)
CCCCNC(=O)CSc1nc2cc3c(cc2c(=O)n1CCCCCC(=O)NCc1ccc2c(c1)OCO2)OCO3 | -9.04%
COC(=O)C1=CN(C)C=C(C(=O)OC)C1c1ccc(Cl)cc1Cl | -50.3% (active)
COc1ccc(-n2nc3c(c2NC(=O)Cc2cccc(C)c2)CS(=O)C3)cc1 (stereo not given) | -10.2%
O=c1cc(CSc2ncn[nH]2)[nH]c2ccc(F)cc12 | 10.4%
Cc1ccc(CCn2c3c(c4ccccc42)CN(C)CC3)cn1 | -37.8% (active)
CCOC(=O)c1ccc(NC(=O)Cn2c(=O)n(-c3ccc(C)cc3)c(=O)c3c2cnn3C)cc1 | -7.04%
N#Cc1nc(Nc2cccc(Cl)c2)nc(NC2CCCC2)n1 | -6.69%
COc1ccc(CCNc2ncnc3nc[nH]c23)cc1OC | -23.9%
O=C(c1ccc(-c2ccccc2)cc1)C1CCCN(C(=O)c2cncs2)C1 (stereo not given) | -2.69%
O=C(CSc1nnc(Nc2ccccc2F)s1)NC1CCCC1 | -3.18%
CC(=O)c1ccc(NC(=O)c2ccc(-n3cncn3)c([N+](=O)[O-])c2)cc1 | 2.28%
COc1cn(CC(=O)Nc2cccc(C)c2C)c(CN2CCCCC2)cc1=O | -18.9%
CCOC(=O)C1CCCN(C(=O)c2ccc3c(c2)sc2nc(-c4ccc(CC)cc4)cn23)C1 (stereo not given) | -33% (active)
Cc1cccc(N2CCN(C(=O)c3ccc4c(c3)CCN4S(=O)(=O)c3ccccc3)CC2)c1C | -15.6%
O=C(Nc1cccc(Cl)c1)c1csnn1 | 0.926%

SMILES | activity change, negative = inhibition
COc1ccccc1Nc1c2c(nc3ccc(NC(=O)/C=C/c4cc(OC)c(OC)c(OC)c4)cc13)CCCC2 | 3.33%
COc1ccc(-c2cc(C(F)(F)F)n3nc(-c4ccccc4)cc3n2)cc1OC | 6.49%
Cc1ccc(Cn2c(CCCNC(=O)C3CCCCC3)nc3ccccc32)cc1 | 10.5%
CCOc1cc(NC(=O)Nc2ccccc2)c(OCC)cc1NC(=O)CC | 0.545%
COc1ccc(N(CC(=O)NC2CCCCCCC2)S(=O)(=O)c2c(C)nn(C)c2C)cc1 | -2.1%
N#CC1(NC(=O)COC(=O)CCN=C2NS(=O)(=O)c3ccccc32)CCCCC1 | -2.93%
CCOc1ccc(CN2CCN(Cc3c[nH]c4ccccc34)CC2)cc1 | 4.58%
Cc1ccc2sc(NNC(=O)c3ccc4c(c3)OCCO4)nc2c1C | 23.4%
Cc1ccc(N(C)C(=O)C2CCN(S(=O)(=O)c3ccc4c(c3)CCCN4C(=O)C3CCC3)CC2)cc1 | 10.1%
CC(C)c1ccc(NC(=O)Cn2ncc3ccccc32)cc1 | -8.47%
COc1ccc(Cn2ccn(CC(=O)Nc3cc(C)ccc3C)c(=O)c2=O)cc1 | 10.1%
CCN(CC)CCNC(=O)c1cc2c(=O)oc3ccc(C)cc3c2s1 | 4.45%
Cc1ccc(C(C[N+](=O)[O-])c2c(C)cc3ccccn23)cc1 (stereo not given) | -51.3% (active)
COc1ccc(/C(O)=C2/C(=O)C(=O)N(CCCN(C)C)C2c2ccccc2)cc1OC (stereo not given) | -33.2% (active)
Cc1ccc2nc(COc3ccc(NC(=O)COc4ccccc4F)cc3)cc(=O)n2c1 | 0.203%
COc1cc(NC(=O)C2=CC(c3ccco3)=NS(=O)(=O)N2C)cc(OC)c1OC | -11.3% and -11.4%
CCN1CCN(CC(=O)Nc2sc3c(c2C#N)CCC3)CC1 | -11.5%
CSc1nn(Cc2cccc(C)c2)c(N)c1S(=O)(=O)c1ccccc1 | -16.3%
O=C(Nc1ccc([N+](=O)[O-])cc1)C1(c2ccccc2)CCOCC1 | -11.2%
Cc1nc(-c2ccc(F)cc2)c(CC(=O)Nc2cccc(S(=O)(=O)N3CCOCC3)c2)s1 | 4.46%
N#CN1CCC(NS(=O)(=O)c2cccc(F)c2)C1 (stereo not given) | -5.93%
Nc1c(C(=O)c2cccs2)sc2nsc(SCCN3CCCCC3)c12 | -42.4% (active)

SMILES | activity change, negative = inhibition
Cn1c(N)c(C(=O)COC(=O)c2cnc(Cl)c(Cl)c2)c(=O)n(C)c1=O | 12.2%
O=C(Nc1cccc([N+](=O)[O-])c1)Nn1cnnc1 | -44.2% (active)
COc1ccccc1NC(=O)C1=C(C)Nc2nc(SCC(=O)c3ccc(C)cc3)nn2C1c1ccccc1C (stereo not given) | 4.06%
O=C(CCSCc1cccc(F)c1)NCc1ccccc1 | -0.666%
Cc1ccc(S(=O)(=O)N2CCC(C(=O)Nc3cc(C)ccc3C)CC2)cc1 | 7.91%
Cc1ccc2c(c1)N(CC(=O)NCC1CCCO1)C(=O)CO2 (stereo not given) | -13.8%
CCOC(=O)c1ccc(NC(=O)CCS(=O)(=O)c2ccc3c(c2)oc(=O)n3C)cc1 | -34.1% (active)
CC(NC(=O)c1cc(=O)[nH]c2ccccc12)c1ccc(F)cc1F (stereo not given) | -0.391%
COCc1ccc(C(=O)N2CCc3c([nH]c4ccccc34)C2c2ccccn2)s1 (stereo not given) | -33.8% (active)
Cc1ccc(CN(C(=O)c2ccccc2[N+](=O)[O-])c2ccccn2)cc1 | -7.2%
COc1ccc(Cl)cc1NC(=O)Cn1nc(-c2ccc(C)cc2)n(C)c1=S | -37.4% (active)
O=S(=O)(Nc1cc(S(=O)(=O)N2CCOCC2)ccc1N1CCCC1)c1cccs1 | -6.97%
COc1ccc(-c2nn3c(-c4ccc(OC)cc4)nnc3c3ccccc23)cc1 | -13.1%
O=C(Cc1ccc(Cl)cc1)NCc1nc(-c2ccccc2)no1 | -12.9%
COc1ccccc1OCCC(=O)OCC(=O)NC(=O)NC(C)(C)C | -0.18%
CCc1cccc(NC(=O)CCNS(=O)(=O)c2cccc3nonc23)c1 | 8.81% and 29.5%
CCOc1ccccc1N(C)C(=O)c1cc2c(s1)-c1ccccc1OC2 | 7.49%
COc1cccc(-c2ccc(SCC(=O)N3CCN(c4ccccc4)CC3)nn2)c1 | 3.13%
Fc1ccccc1Cn1cnc(NC(=S)NCCc2ccccc2)n1 | 0.584%
CC(C)Oc1ccc(NC(=O)c2cc3ccccc3o2)cc1 | -61.7% (active)
Cc1ccc(C)c(N2CCN(C(=O)Cn3nc(C)c4sc5ccccc5c4c3=O)CC2)c1 | 5.73%
O=C(c1cc(COc2ccc(F)c(F)c2)on1)N1CCOCC1 | -16.4%

SMILES | activity change, negative = inhibition
CCC(C(=O)OCC(=O)Nc1ccc(C(=O)Nc2ccc(OC)cc2)cc1)c1ccccc1 (stereo not given) | -57.6% (active)
Cc1sc(C2C(C#N)=C(N)N(c3cccc(Cl)c3)C3=C2C(=O)CCC3)cc1CN1CCOCC1 (stereo not given) | -16.8%
COc1cc(NC(=O)Nc2ccc(C)cc2)cc([N+](=O)[O-])c1 | -3.95%
O=C(CCC(=O)N1CCCC1)Nc1ccc([N+](=O)[O-])cc1 | 15.5%
CCOc1ccccc1NC(=O)Cn1c(=O)n(-c2cccc(C)c2)c(=O)c2c1c1cc(OC)ccc1n2C | 9%
COc1cc(OC)cc(-c2nc3nc(C)c(CCC(=O)NCc4ccco4)c(C)n3n2)c1 | -2.94%
O=C(CNC(=O)c1ccc(Cl)c(C(F)(F)F)c1)OC(C(=O)Nc1cc(C(F)(F)F)ccc1Cl)c1ccccc1 (stereo not given) | 7.72%
COc1cccc(NC(=O)N2CCN(C(=O)c3nsc4ccccc34)CC2)c1 | -44.8% (active)
Cc1ccc(OCCCCN2CCCCC2)c(Br)c1 | -23.4%
CCn1cc(C(=O)N(C)Cc2ccccc2)c(=O)c2cc(S(=O)(=O)N3CCCCCC3)ccc21 | -14.7%
CCN(C(=O)c1sc2cc(OC)ccc2c1Cl)c1ccccc1 | 1.09%
Cn1nnnc1SCCCNCc1ccc(Cl)cc1 | -11.8%
COc1cccc(CNC(=O)C(=O)NCC(c2cccs2)S(=O)(=O)c2ccccc2)c1 (stereo not given) | 10.2%
CC(OC(=O)CCCc1c[nH]c2ccccc12)C(=O)Nc1ccc(S(N)(=O)=O)cc1 (stereo not given) | 8.67%
Cc1ccccc1CNC(=O)CCCn1nc(C)c2sc3ccccc3c2c1=O | -0.115%
O=C(O)CCCc1ccccc1 | -31.7% (active)
Cc1cccc(C(=O)NCCCN2CCCC2=O)c1 | -31.5% (active)
COc1cc(NC(=O)c2ccccc2NS(=O)(=O)c2ccc(Cl)s2)cc(OC)c1 | -11.8%
COc1cccc(CN(C)CC2CCCN(CCc3ccc(Cl)cc3)C2)c1OC (stereo not given) | -79.9% (active)
